Experimental data taken from ChEMBL document CHEMBL1157539, “Thousands of chemical starting points for antimalarial lead identification” (Nature, 2010).
Where “and” joins values, the source holds several entries; their conditions need not be identical. Identical values can stand only once.

How the values were obtained:
Type in all cases: functional
Plasmodium falciparum [1] = assay: GSK_TCMDC: Inhibition of Plasmodium falciparum 3D7 in whole red blood cells, using parasite LDH activity as an index of growth. Test compounds present at 2uM
Plasmodium falciparum [2] = assay: GSK_TCMDC: Inhibition of Plasmodium falciparum Dd2 in whole red blood cells, using parasite LDH activity as an index of growth. Test compounds present at 2uM
HepG2 = assay: GSK_TCMDC: Percent inhibition of human HepG2 cell line. Test compounds present at 10uM.

SMILES | Inhibition (Plasmodium falciparum [1]) | Inhibition (Plasmodium falciparum [2]) | Inhibition (HepG2)
O=C(Nc1cccc(-c2ccc(-c3nc4ccccc4[nH]3)cc2)c1)c1cnn2cccnc12 | 87% | 1% | 9%
Cc1cccc2nc(-c3cccc(-c4cccc(NC(=O)c5csnn5)c4)c3)[nH]c12 | 98% | 49% | 10%
Cl.N=c1c2c(n(Cc3cccc(Cl)c3)c3c1CCC3)CCCC2 | 97% | 86% | 0%
O=C(NCCCCN1CCCC2c3ccc(O)cc3CCC21)c1ccc(-c2ccccc2)cc1 (configuration not stated) | 96% | – | 32% and 26%
Cc1cccc2nc(-c3ccc(-c4cccc(NC(=O)NCc5cccc(F)c5)c4)s3)[nH]c12 | 88% | 8% | 24%
CCCN(Cc1nnc(-c2cccs2)o1)C(=O)CSc1nnnn1-c1cc(C)cc(C)c1 | 92% | 71% | 2%
Cc1sc(CNCCCNc2cc(=O)c3ccccc3[nH]2)c(I)c1C.Cl | 94% | 48% | 0%
CC(C)N1CCN(c2ccc(OCCCN3CCN(c4cccc(Cl)c4Cl)CC3)c(C(F)(F)F)c2)CC1 | 94% | 37% | 79%
COc1ccc(NC(=O)Nc2cccc(-c3cccc(-c4nc5cccc(C)c5[nH]4)c3)c2)cc1 | 100% | 43% | 0%
CCCC(CNCc1ccc(Cl)c(C(F)(F)F)c1)CNc1nc2cnccc2[nH]1.Cl (configuration not stated) | 99% | 8% | 26%
CCc1c[nH]c2c(N3CCCC3=O)cc(C(=O)N[C@@H](Cc3ccccc3)[C@H](O)CNC(C)(C)c3cccc(C(F)(F)F)c3)cc12.O=CO | 98% | 99% | 10%
